# Experimental data: the supplement of paper PMC8728848
# Shown is part of a subset that was picked to be rich in the strongest signals.
# B1: Latrophilin-3 (Homo sapiens), Q9HAR2 (protein)
# chain: MWPSQLLIFMMLLAPIIHAFSRAPIPMAVVRRELSCESYPIELRCPGTDVIMIESANYGRTDDKICDSDPAQMENIRCYLPDAYKIMSQRCNNRTQCAVVAGPDVFPDPCPGTYKYLEVQYECVPYKVEQKVFLCPGLLKGVYQSEHLFESDHQSGAWCKDPLQASDKIYYMPWTPYRTDTLTEYSSKDDFIAGRPTTTYKLPHRVDGTGFVVYDGALFFNKERTRNIVKFDLRTRIKSGEAIIANANYHDTSPYRWGGKSDIDLAVDENGLWVIYATEQNNGKIVISQLNPYTLRIEGTWDTAYDKRSASNAFMICGILYVVKSVYEDDDNEATGNKIDYIYNTDQSKDSLVDVPFPNSYQYIAAVDYNPRDNLLYVWNNYHVVKYSLDFGPLDSRSGQAHHGQVSYISPPIHLDSELERPSVKDISTTGPLGMGSTTTSTTLRTTTLSPGRSTTPSVSGRRNRSTSTPSPAVEVLDDMTTHLPSASSQIPALEESCEAVEAREIMWFKTRQGQIAKQPCPAGTIGVSTYLCLAPDGIWDPQGPDLSNCSSPWVNHITQKLKSGETAANIARELAEQTRNHLNAGDITYSVRAMDQLVGLLDVQLRNLTPGGKDSAARSLNKAMVETVNNLLQPQALNAWRDLTTSDQLRAATMLLHTVEESAFVLADNLLKTDIVRENTDNIKLEVARLSTEGNLEDLKFPENMGHGSTIQLSANTLKQNGRNGEIRVAFVLYNNLGPYLSTENASMKLGTEALSTNHSVIVNSPVITAAINKEFSNKVYLADPVVFTVKHIKQSEENFNPNCSFWSYSKRTMTGYWSTQGCRLLTTNKTHTTCSCNHLTNFAVLMAHVEVKHSDAVHDLLLDVITWVGILLSLVCLLICIFTFCFFRGLQSDRNTIHKNLCISLFVAELLFLIGINRTDQPIACAVFAALLHFFFLAAFTWMFLEGVQLYIMLVEVFESEHSRRKYFYLVGYGMPALIVAVSAAVDYRSYGTDKVCWLRLDTYFIWSFIGPATLIIMLNVIFLGIALYKMFHHTAILKPESGCLDNIKSWVIGAIALLCLLGLTWAFGLMYINESTVIMAYLFTIFNSLQGMFIFIFHCVLQKKVRKEYGKCLRTHCCSGKSTESSIGSGKTSGSRTPGRYSTGSQSRIRRMWNDTVRKQSESSFITGDINSSASLNREGLLNNARDTSVMDTLPLNGNHGNSYSIASGEYLSNCVQIIDRGYNHNETALEKKILKELTSNYIPSYLNNHERSSEQNRNLMNKLVNNLGSGREDDAIVLDDATSFNHEESLGLELIHEESDAPLLPPRVYSTENHQPHHYTRRRIPQDHSESFFPLLTNEHTEDLQSPHRDSLYTSMPTLAGVAATESVTTSTQTEPPPAKCGDAEDVYYKSMPNLGSRNHVHQLHTYYQLGRGSSDGFIVPPNKDGTPPEGSSKGPAHLVTSL
# How the values were obtained:
# Test in all cases: glycan array binding signal (z-score within array); higher = stronger binding
# Details in all cases: glycan notation: IUPAC condensed, linker removed
# Fuc(a1-2)Gal = target: Fuc(a1-2)Gal
# How it was run: (§1)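 Glycan array data came from 3228 arrays in the Consortium for Functional Glycomics database, and only arrays with an available protein sequence were kept. Glycan names were put into IUPAC-condensed notation, and columns mapping to the same glycan were averaged. The binding signal is a within-array Z-score, averaged across arrays of one protein sequence run at different concentrations or buffers and across linkers. A negative Z-score can be read as non-binding.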
# [1] = target: Fuc(a1-2)Gal(b1-3)GalNAc(b1-4)[Neu5Ac(a2-3)]Gal(b1-4)Glc
# How it was run: as §1
# Fuc(a1-2)Gal(b1-3)GlcNAc = target: Fuc(a1-2)Gal(b1-3)GlcNAc
# How it was run: as §1
# [2] = target: Fuc(a1-2)Gal(b1-3)GlcNAc(b1-3)GalNAc
# How it was run: as §1
# [3] = target: Fuc(a1-2)Gal(b1-4)GlcNAc(b1-2)[Fuc(a1-2)Gal(b1-4)GlcNAc(b1-4)]Man(a1-3)[Fuc(a1-2)Gal(b1-4)GlcNAc(b1-2)Man(a1-6)]Man(b1-4)GlcNAc(b1-4)GlcNAc
# How it was run: as §1
# [4] = target: Fuc(a1-2)Gal(b1-4)GlcNAc(b1-3)Gal(b1-4)GlcNAc(b1-3)Gal(b1-4)GlcNAc
# How it was run: as §1
# [5] = target: Fuc(a1-2)Gal(b1-4)GlcNAc(b1-6)GalNAc
# How it was run: as §1
# [6] = target: Fuc(a1-2)Gal(b1-4)[Fuc(a1-3)]GlcNAc(b1-3)GalNAc
# How it was run: as §1
# [7] = target: Fuc(a1-2)[Gal(a1-3)]Gal(b1-3)GlcNAc(b1-2)Man(a1-3)[Fuc(a1-2)[Gal(a1-3)]Gal(b1-3)GlcNAc(b1-2)Man(a1-6)]Man(b1-4)GlcNAc(b1-4)[Fuc(a1-6)]GlcNAc
# How it was run: as §1
# [8] = target: Fuc(a1-2)[Gal(a1-3)]Gal(b1-4)Glc
# How it was run: as §1
# [9] = target: Fuc(a1-2)[Gal(a1-3)]Gal(b1-4)GlcNAc(b1-2)Man(a1-3)[Fuc(a1-2)[Gal(a1-3)]Gal(b1-4)GlcNAc(b1-2)Man(a1-6)]Man(b1-4)GlcNAc(b1-4)GlcNAc
# How it was run: as §1
# [10] = target: Fuc(a1-2)[GalNAc(a1-3)]Gal(b1-4)GlcNAc(b1-3)GalNAc
# How it was run: as §1
# [11] = target: Fuc(a1-2)[GalNAc(a1-3)]Gal(b1-4)[Fuc(a1-3)]GlcNAc(b1-3)GalNAc
# How it was run: as §1
# [12] = target: Fuc(a1-3)[Gal(b1-4)]GlcNAc(b1-6)[Neu5Ac(a2-3)Gal(b1-3)]GalNAc
# How it was run: as §1
# Gal(a1-2)Gal = target: Gal(a1-2)Gal
# How it was run: as §1
# [13] = target: Gal(a1-3)Gal(b1-3)GlcNAc(b1-6)GalNAc
# How it was run: as §1
# Gal(a1-3)Gal(b1-4)GlcNAc = target: Gal(a1-3)Gal(b1-4)GlcNAc
# How it was run: as §1
# [14] = target: Gal(b1-3)[Fuc(a1-4)]GlcNAc
# How it was run: as §1
# [15] = target: Gal(b1-3)[Fuc(a1-4)]GlcNAc(b1-3)Gal(b1-3)[Fuc(a1-4)]GlcNAc
# How it was run: as §1
# [16] = target: Gal(b1-4)GlcNAc(b1-2)Man(a1-6)Man(b1-4)GlcNAc(b1-4)GlcNAc
# How it was run: as §1
# [17] = target: Gal(b1-4)GlcNAc(b1-3)Gal(b1-4)GlcNAc
# How it was run: as §1
# [18] = target: Gal(b1-4)GlcNAc(b1-3)[Gal(b1-4)GlcNAc(b1-6)]Gal(b1-4)GlcNAc
# How it was run: as §1
# Gal(b1-6)Gal = target: Gal(b1-6)Gal
# How it was run: as §1
# [19] = target: Gal3S(b1-4)[Fuc(a1-3)]Glc6S
# How it was run: as §1
# Gal6S(b1-3)GlcNAc = target: Gal6S(b1-3)GlcNAc
# How it was run: as §1
# [20] = target: GalNAc(a1-3)GalNAc(b1-3)Gal(a1-4)Gal(b1-4)Glc
# How it was run: as §1
# GalNAc4S6S(b1-4)GlcNAc = target: GalNAc4S6S(b1-4)GlcNAc
# How it was run: as §1
# GalNAc6S(b1-4)GlcNAc = target: GalNAc6S(b1-4)GlcNAc
# How it was run: as §1
# Glc(a1-4)Glc = target: Glc(a1-4)Glc
# How it was run: as §1
# [21] = target: GlcNAc(a1-4)Gal(b1-4)GlcNAc(b1-3)Gal(b1-4)[Fuc(a1-3)]GlcNAc(b1-3)Gal(b1-4)[Fuc(a1-3)]GlcNAc
# How it was run: as §1
# [22] = target: GlcNAc(b1-2)Gal(b1-3)GalNAc
# How it was run: as §1
# [23] = target: GlcNAc(b1-2)[GlcNAc(b1-4)]Man(a1-3)[GlcNAc(b1-2)Man(a1-6)]Man(b1-4)GlcNAc(b1-4)GlcNAc
# How it was run: as §1
# [24] = target: GlcNAc(b1-2)[GlcNAc(b1-6)]Man(a1-6)[GlcNAc(b1-2)Man(a1-3)][GlcNAc(b1-4)]Man(b1-4)GlcNAc(b1-4)GlcNAc
# How it was run: as §1
# [25] = target: GlcNAc(b1-4)GlcNAc(b1-4)GlcNAc(b1-4)GlcNAc(b1-4)GlcNAc
# How it was run: as §1
# [26] = target: Man(a1-2)Man(a1-3)[Man(a1-2)Man(a1-6)]Man
# How it was run: as §1
# [27] = target: Man(a1-2)Man(a1-3)[Man(a1-2)Man(a1-6)]Man(a1-6)[Man(a1-2)Man(a1-2)Man(a1-3)]Man
# How it was run: as §1
# [28] = target: Man(a1-2)Man(a1-3)[Man(a1-2)Man(a1-6)]Man(a1-6)[Man(a1-2)Man(a1-2)Man(a1-3)]Man(b1-4)GlcNAc(b1-4)GlcNAc
# How it was run: as §1
# [29] = target: Neu5Ac(a2-3)Gal(b1-3)[Fuc(a1-4)]GlcNAc(b1-3)Gal(b1-3)[Fuc(a1-4)]GlcNAc
# How it was run: as §1
# [30] = target: Neu5Ac(a2-3)Gal(b1-4)GlcNAc(b1-2)Man(a1-3)[GlcNAc(b1-2)Man(b1-4)GlcNAc(b1-2)Man(a1-6)]Man(b1-4)GlcNAc(b1-4)GlcNAc
# How it was run: as §1
# [31] = target: Neu5Ac(a2-3)Gal(b1-4)GlcNAc(b1-3)GalNAc
# How it was run: as §1
# [32] = target: Neu5Ac(a2-3)Gal(b1-4)[Fuc(a1-3)]GlcNAc(b1-3)GalNAc
# How it was run: as §1
# [33] = target: Neu5Ac(a2-3)GalNAc(b1-4)GlcNAc
# How it was run: as §1
# [34] = target: Neu5Ac(a2-3)[Neu5Ac(a2-6)]GalNAc
# How it was run: as §1
# Neu5Ac(a2-6)Gal(b1-4)Glc = target: Neu5Ac(a2-6)Gal(b1-4)Glc
# How it was run: as §1
# [35] = target: Neu5Ac(a2-8)Neu5Ac(a2-8)Neu5Ac(a2-3)[GalNAc(b1-4)]Gal(b1-4)Glc
# How it was run: as §1
# [36] = target: Neu5Ac9Ac(a2-6)Gal(b1-4)GlcNAc
# How it was run: as §1
binder,measurement,setting,value
B1,glycan array binding signal (z-score),Fuc(a1-2)Gal,0.041
same,glycan array binding signal (z-score),[1],-0.493
same,glycan array binding signal (z-score),Fuc(a1-2)Gal(b1-3)GlcNAc,-0.169
same,glycan array binding signal (z-score),[2],0.261
same,glycan array binding signal (z-score),[3],-0.478
same,glycan array binding signal (z-score),[4],0.659
same,glycan array binding signal (z-score),[5],2.91
same,glycan array binding signal (z-score),[6],4.34
same,glycan array binding signal (z-score),[7],-0.721
same,glycan array binding signal (z-score),[8],0.962
same,glycan array binding signal (z-score),[9],-0.684
same,glycan array binding signal (z-score),[10],-0.844
same,glycan array binding signal (z-score),[11],4.19
same,glycan array binding signal (z-score),[12],-0.297
same,glycan array binding signal (z-score),Gal(a1-2)Gal,2.83
same,glycan array binding signal (z-score),[13],-0.37
same,glycan array binding signal (z-score),Gal(a1-3)Gal(b1-4)GlcNAc,-0.823
same,glycan array binding signal (z-score),[14],-0.275
same,glycan array binding signal (z-score),[15],-0.618
same,glycan array binding signal (z-score),[16],3.58
same,glycan array binding signal (z-score),[17],-0.111
same,glycan array binding signal (z-score),[18],3.02
same,glycan array binding signal (z-score),Gal(b1-6)Gal,-0.409
same,glycan array binding signal (z-score),[19],-0.622
same,glycan array binding signal (z-score),Gal6S(b1-3)GlcNAc,0.183
same,glycan array binding signal (z-score),[20],-1.16
same,glycan array binding signal (z-score),GalNAc4S6S(b1-4)GlcNAc,1.42
same,glycan array binding signal (z-score),GalNAc6S(b1-4)GlcNAc,3.81
same,glycan array binding signal (z-score),Glc(a1-4)Glc,-0.053
same,glycan array binding signal (z-score),[21],2.21
same,glycan array binding signal (z-score),[22],1.25
same,glycan array binding signal (z-score),[23],0.886
same,glycan array binding signal (z-score),[24],-0.448
same,glycan array binding signal (z-score),[25],0.111
same,glycan array binding signal (z-score),[26],-1.71
same,glycan array binding signal (z-score),[27],0.047
same,glycan array binding signal (z-score),[28],1.12
same,glycan array binding signal (z-score),[29],6.27
same,glycan array binding signal (z-score),[30],0.035
same,glycan array binding signal (z-score),[31],0.708
same,glycan array binding signal (z-score),[32],3.18
same,glycan array binding signal (z-score),[33],-0.972
same,glycan array binding signal (z-score),[34],-1.4
same,glycan array binding signal (z-score),Neu5Ac(a2-6)Gal(b1-4)Glc,1.15
same,glycan array binding signal (z-score),[35],-1.01
same,glycan array binding signal (z-score),[36],-0.383
